Hits are enriched below; roughly 1.6% of the tested compounds scored in any of these assays.
PLAP activator = activators of human placental alkaline phosphatase. AID 696. purified PLAP enzyme, luminescent substrate read-out; stronger effect = higher value. actives 1.2% (n = 96,000). activation fold at 20 µM; in the data active = activation fold above about 2
Target sequence (P05187 whole entry, looked up): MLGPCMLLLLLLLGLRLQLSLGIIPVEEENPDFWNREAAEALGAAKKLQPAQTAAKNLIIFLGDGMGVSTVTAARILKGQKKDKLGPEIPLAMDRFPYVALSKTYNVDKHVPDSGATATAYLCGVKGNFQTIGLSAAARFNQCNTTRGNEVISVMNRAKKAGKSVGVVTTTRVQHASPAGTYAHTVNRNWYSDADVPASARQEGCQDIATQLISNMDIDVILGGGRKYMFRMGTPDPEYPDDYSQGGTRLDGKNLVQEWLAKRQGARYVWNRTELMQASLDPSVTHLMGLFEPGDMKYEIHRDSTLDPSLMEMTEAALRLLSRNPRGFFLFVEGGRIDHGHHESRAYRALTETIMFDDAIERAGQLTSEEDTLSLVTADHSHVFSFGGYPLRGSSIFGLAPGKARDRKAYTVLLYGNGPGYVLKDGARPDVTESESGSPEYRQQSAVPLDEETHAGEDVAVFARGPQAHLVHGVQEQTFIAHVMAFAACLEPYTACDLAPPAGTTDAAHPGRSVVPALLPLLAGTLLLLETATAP
MT1-MMP txn act = activates MT1-MMP transcription; HT1080 MT1-MMP promoter luciferase reporter, luminescence, overnight; stronger effect = higher value; activation factor at 10 µM; actives 0.16% (n = 86,000);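 active = activation factor of at least 2 for MT1-MMP transcription at 10 µM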
PTPN22 inh 2 = blocks human PTPN22 phosphatase activity; Q9Y2R2; recombinant LYP catalytic domain, DiFMUP fluorescence; inhibition, % at 2 µM; actives 0.21% (n = 96,000); AID 640;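 active = inhibition at 2 µM at or above a set limit, the screen mean plus 3 SD, cut at about 24% in these data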
TNAP act DEA = activators of human TNAP at intermediate phosphate acceptor | purified TNAP, CDP-star luminescence, 100 mM DEA, 30 min; stronger effect = higher value; scale: 0 levamisole-inhibited, 1 vehicle-only enzyme | activation factor at 20 µM | AID 813 | P05186 | 64,000 tested, under 10 active;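 active = activation factor of at least 2 at 20 µM, relative to controls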
LYP act = increases human PTPN22 phosphatase activity. Q9Y2R2. recombinant LYP, DiFMUP fluorescence; 0 = plate median, 100 = signal doubled. activation, % at 2 µM. actives 0.11% (n = 96,000);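 active = activation at 2 µM above a set limit, the mean plus 5 SD, cut at about 37% in these data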
Large screens that a line does not name were inactive.

CCn1cc(Cl)c(C(=O)Nc2nc3ccccc3n2CCN2CCCCC2)n1	PLAP activator 2.3 (no result: MT1-MMP txn act)
Cc1[nH]nc2ncc(C(=O)c3ccccc3O)cc12	PLAP activator 2.1
COC(=O)c1c(C(=O)OC)c2ccncn2c1Cl	PLAP activator 2.4
Cc1cc(Nc2ccccc2)nn1C(=O)c1ccccc1	none
CCCCN1C(=O)NC(c2ccc(OC)cc2)C(C(=O)OCc2ccccc2)=C1C (stereo not drawn)	none (no result: PLAP activator, PTPN22 inh 2, TNAP act DEA, LYP act)
CCCCNC(=O)CCC(=O)Nc1ncc(-c2ccc(C)cc2)n1C	PLAP activator 2
O=C(NC1CCCCC1)c1cccc(Cn2cc(Cl)cn2)c1	none (no result: TNAP act DEA)
Cc1cnn(CCC(=O)NNC(=S)Nc2ccc(F)cc2)c1	PLAP activator 2.3 (no result: MT1-MMP txn act, TNAP act DEA)
Cc1cc(=O)n(-c2ccc3ccccc3n2)[nH]1	PLAP activator 2.3
O=C(Nc1nc(-c2ccccn2)cs1)c1ncc(Cl)c(Cl)c1Cl	PTPN22 inh 2 27 (no result: TNAP act DEA)
COc1cc2c(cc1NC(=O)C(C)OC(=O)C1CC(=O)N(Cc3ccco3)C1)oc1ccccc12 (stereo not drawn)	MT1-MMP txn act 2.1 (no result: TNAP act DEA)
O=C(Nc1nnc(C2CC2)o1)c1ccc(S(=O)(=O)N2CCCc3ccccc32)cc1	PLAP activator 2.5 (no result: MT1-MMP txn act)
O=C(O)C1CCCCC1C(=O)NCc1ccccc1 (stereo not drawn)	MT1-MMP txn act 2 (no result: TNAP act DEA)
Cc1cccc(C)c1OCCSc1n[nH]c(N)n1	PLAP activator 2 (no result: MT1-MMP txn act, TNAP act DEA)
O=C1c2[nH]nc(-c3ccccc3O)c2C(c2cccc(O)c2)N1Cc1ccco1 (stereo not drawn)	PLAP activator 2.2 (no result: TNAP act DEA)
O=C(c1ccc(Br)o1)N1CCN(C/C=C/c2ccccc2)CC1	none
c1ccc2[nH]c(NC3=NCCC3)nc2c1	PLAP activator 2.1
CCOC(=O)C(CC)Sc1nc2c(c(=O)[nH]c(=O)n2C)n1CCc1ccccc1 (stereo not drawn)	PLAP activator 2.8
COc1ccc(-n2nnnc2SCC(N)=O)cc1	none
COC(=O)N1[C@H](Cc2ccccc2)C=C[C@]1(C)C(=O)NCc1ccc(C)o1	none (no result: PLAP activator, PTPN22 inh 2, TNAP act DEA, LYP act)
CCc1cc(C(=O)NNC(=S)NCC2CCCO2)cs1 (stereo not drawn)	PLAP activator 2.2 (no result: MT1-MMP txn act, TNAP act DEA)
Cc1nn(C)cc1C1C2=C(CC(C)(C)CC2=O)N(c2ccccc2)C2=C1C(=O)CC(C)(C)C2	PLAP activator 2 (no result: MT1-MMP txn act, TNAP act DEA)
CCCC(=O)c1ccc(N2CCOCC2)c(F)c1	PLAP activator 2.1
Cc1ccc(SC(C)C(=O)Nc2ncn[nH]2)cc1 (stereo not drawn)	PLAP activator 2.1
CC(C)(C)c1cc(/C=N/NC(=O)Cc2nc3ccccc3[nH]2)cc(C(C)(C)C)c1O	PLAP activator 2 (no result: MT1-MMP txn act, TNAP act DEA)
O=C(CN1C(=O)CCC1=O)Nc1nc(-c2nc3ccccc3s2)cs1	none (no result: PLAP activator, PTPN22 inh 2, LYP act)
C=CCc1ccc(OCC(O)COc2ccc(CC=C)cc2OC)c(OC)c1	PLAP activator 2 (no result: TNAP act DEA)
c1ccc(-c2cn3c(n2)CCC3)cc1	none (no result: TNAP act DEA)
COc1cc(/C=N/NC(=O)c2c(-c3ccccc3)noc2C)ccc1O	none (no result: MT1-MMP txn act, TNAP act DEA)
OCCOCCn1c2ccccc2c2ccccc21	none
CCOC(=O)C1CCN(C(=O)c2cccnc2Cl)CC1	none (no result: TNAP act DEA)
CCC(=O)c1ccc(N2CCOCC2)c(F)c1	none (no result: PLAP activator, TNAP act DEA)
Cc1nc(-n2[nH]c3c(c2=O)CCCC3)[nH]c(=O)c1Cc1ccccc1	none (no result: MT1-MMP txn act, TNAP act DEA)
Cc1ccc(S(=O)(=O)N2CCN(CC(=O)NC3CCCc4ccccc43)CC2)cc1C (stereo not drawn)	PLAP activator 2.1 (no result: MT1-MMP txn act, TNAP act DEA)
Cc1c(Cl)c(C(=O)Nc2nc3ccccc3n2CCN2CCCCC2)nn1C	PLAP activator 2.5 (no result: MT1-MMP txn act, TNAP act DEA)
O=C1NCC(c2ccccc2)C1C(=O)N/N=C\c1ccc(-c2cccc(Cl)c2Cl)o1 (stereo not drawn)	none (no result: TNAP act DEA)
COc1cccc(CSc2nnc(CSc3nc4nc(C)cc(C)n4n3)s2)c1	PLAP activator 2.1 (no result: MT1-MMP txn act, TNAP act DEA)
CCc1cc(C(=O)Nc2ccc(C)cc2Br)cs1	MT1-MMP txn act 2 (no result: PLAP activator, TNAP act DEA)
O=C(CSc1ncccc1-c1nc2ccccc2[nH]1)NCc1ccco1	PLAP activator 2
CCC(C)(C)NC(=O)CN(C(=O)CNS(=O)(=O)c1ccc(C)cc1)c1ccc2c(c1)OCCO2	PLAP activator 2
COC(=O)c1ccc(C(NC(=O)OCc2ccccc2)/C(C)=C/[C@@H](C)C(=O)NCc2cccnc2)cc1 (stereo partly drawn)	none (no result: PLAP activator, PTPN22 inh 2, TNAP act DEA, LYP act)
CCOc1cc(CNCc2ccccn2)ccc1OCC(=O)NC1CCCCC1	PLAP activator 2 (no result: MT1-MMP txn act, TNAP act DEA)
Nc1nc(Sc2ccc(C(F)(F)F)cc2[N+](=O)[O-])n[nH]1	PLAP activator 2 (no result: TNAP act DEA)
COc1ccc2cc(CN(CC3CCCO3)S(=O)(=O)c3ccccc3Cl)c(=O)[nH]c2c1 (stereo not drawn)	PLAP activator 2 (no result: TNAP act DEA)
COc1ccccc1NS(=O)(=O)c1ccc(OC)c(OC)c1	none
N=C1N(/N=C/c2ccccc2)C(=Nc2ccccc2)C(=S)N1c1ccccc1	MT1-MMP txn act 2 (no result: PLAP activator, TNAP act DEA)
COc1ccc(-n2nnnc2SCC(=O)c2ccc(O)c(O)c2)cc1	PTPN22 inh 2 35
COc1ccc(CCNC(=O)C2CCN(Cc3nc(-c4cccc(Cl)c4)oc3C)CC2)cc1OC	PLAP activator 2.2 (no result: PTPN22 inh 2, LYP act)
Nc1ccccc1C(=O)NNc1ncc(C(F)(F)F)cc1Cl	PLAP activator 2 (no result: MT1-MMP txn act, TNAP act DEA)
COc1cccc(/C=N/NC(=O)CC2C(=O)NN=C2C)c1O (stereo not drawn)	none (no result: PLAP activator, TNAP act DEA)
Clc1ccc(CSc2nnnn2-c2ccc3c(c2)OCO3)c(Cl)c1	none (no result: TNAP act DEA)
COCc1[nH]nc2c1C1(C(=O)N(C)c3ccccc31)C(C#N)=C(N)O2 (stereo not drawn)	none
O=C(Nc1ccc2nc(-c3ccccn3)[nH]c2c1)C1CCCCC1	PLAP activator 2.3 (no result: TNAP act DEA)
O=C(COc1cccc2ccccc12)NNC(=O)[C@@H]1CCCC[C@@H]1C(=O)O	PLAP activator 2 (no result: MT1-MMP txn act, TNAP act DEA)
COc1cc(C(=O)Nc2cc(-c3ccccc3)[nH]n2)cc(OC)c1OC	PLAP activator 2.3 (no result: PTPN22 inh 2, LYP act)
O=C(Cc1ccc(F)cc1)Nc1c2c(nn1-c1cccc(Cl)c1)CS(=O)C2 (stereo not drawn)	none
CCCc1cc2c(n1CCc1ccc(Cl)cc1)C(C)C1CN(C(=O)c3ccccc3)C(C)(C(=O)OC)C21 (stereo not drawn)	none (no result: PLAP activator, PTPN22 inh 2, TNAP act DEA, LYP act)
C=CCSC(=C(C#N)C#N)c1cc2c([nH]1)CCCC2	none (no result: MT1-MMP txn act, TNAP act DEA)
CCC/C=C(\CCC)C(NC(=O)c1ccco1)c1ccc(C(=O)OC)cc1 (stereo not drawn)	none (no result: PLAP activator, PTPN22 inh 2, TNAP act DEA, LYP act)
c1ccc(-c2cc3n(c2)CCc2ccccc2-3)cc1	MT1-MMP txn act 2.6 (no result: PLAP activator, TNAP act DEA)
Cc1cccc(-n2c(SCc3cc(=O)n4c(C)cccc4n3)nc3[nH]ncc3c2=O)c1	PLAP activator 2.8 (no result: TNAP act DEA)
COc1ccc(-c2[nH]ncc2/C=N\NS(=O)(=O)c2ccc(Cl)cc2)cc1	none (no result: MT1-MMP txn act, TNAP act DEA)
CCN(CC)CCNc1nc2c(c(=O)[nH]c(=O)n2C)n1CC(O)COc1ccc(Cl)cc1Cl (stereo not drawn)	PLAP activator 2
O=[N+]([O-])c1cc(C(F)(F)F)ccc1Sc1ccc2ccccc2n1	none (no result: MT1-MMP txn act, TNAP act DEA)
CNC(=O)CN(c1ccc(F)cc1)S(=O)(=O)c1cc(C)ccc1OC	none (no result: TNAP act DEA)
COc1cccc(/C=N\NC(=O)C2C(=O)NCC2c2ccccc2)c1O (stereo not drawn)	PLAP activator 2.5 (no result: MT1-MMP txn act, TNAP act DEA)
C=CCc1ccc(OCCCCN2CC(C)OC(C)C2)c(OC)c1 (stereo not drawn)	PLAP activator 2 (no result: TNAP act DEA)
